Test results published in the OligoGym collection.

Molecular target: C5AR1
Test: pooled miR-30 sensor sort-seq; sequence = guide strand
Settings: shRNA
Also: reference of the scale not given here.

Row | Sequence | sensor-assay potency score (higher = more potent)
1 | TTGAGTGTCTTGGTGGACCGCG | 0.0393
2 | TGAAAGTGTAACAAATCGTGAG | 0.282
3 | TTCAGCAGCAGGAAGGTGGGTG | 0.301
4 | TTTGTCGTGGCTGTAGTCCACG | -0.519
5 | AAGTGTAACAAATCGTGAGCGT | -0.136
6 | TTAAACACCAGCAGAAAGCGGT | -0.159
7 | TTAACTCACTTACAAGAGCTTA | -0.512
8 | TTCAGTCAACACGTTCCGGAGG | -1.26
9 | TACATATTTTCCAACTTGCCAT | -0.462
10 | ATAGTGTCCACTGTGGAGCGCG | -0.598
11 | TAAGGTAACACCATCCCACGAA | 0.399
12 | TAAACACCAGCAGAAAGCGGTC | -1.02
13 | TACTTGTCTGTATTCTGAGTTC | -0.656
14 | TTATTCAGCAGCAGGAAGGTGG | -0.586
15 | TAGAAGTTTTATCCACAGGGGT | -0.173

Molecular target: C5orf51
Test: as above
Settings: shRNA

Row | Sequence | sensor-assay potency score (higher = more potent)
16 | TTTATCTTCATTACTCACTTGA | 1.06
17 | TTAACTGGATAGGACATCGATA | -1.18
18 | TATCTTAATGTAATACCGCTGT | -0.406
19 | TTAACTAAGTCTAAAAGCCTAG | -0.498
20 | TTATTAGTGACATAACATCTGT | -0.587
21 | TTTAGCTGTGTCTAGATCTTGG | 0.753
22 | TAGAACATGATTACACAGGATG | -0.681
23 | TATTAGTGACATAACATCTGTA | 0.937
24 | AAAATCTTCATCTACTAGCTTG | -0.0873
25 | TTGATGGATTTGAACATTCTTT | -0.74
26 | TTCAATATCAGAACTTCTGTAA | 0.18
27 | TTGTATTCCATTCTTGTTCTTT | -0.072

Molecular target: C5orf56
Test: as above
Settings: shRNA

Row | Sequence | sensor-assay potency score (higher = more potent)
28 | TTGATGACGAGGAAAAAGGAGA | -0.938
29 | AAAGGAGACATTTCTTTCCAGA | -0.416
30 | TTCACTGCTGCATTGCTGCCAT | -0.146
31 | TCCAATAGGCTACAAACTCTGG | -1.19
32 | TTCTTTCCAGAATCTTGGCTGT | 0.101
33 | TTATAAGCTGCATGAGAGCAGG | -0.803
34 | TTGTTCACTGCTGCATTGCTGC | -0.868
35 | AATCTTGGCTGTAAGCAGCAGA | -0.53
36 | TTGAAGATTCCCTTGGTGTGTT | 0.717
37 | AACACTTGCTGAATAAATGAGT | -0.962
38 | TTTCTTTCCAGAATCTTGGCTG | 0.311
39 | TTTGAAGATTCCCTTGGTGTGT | -0.413
